About 83,000 compounds went through this panel and 20% of them were active in at least one assay; those are over-represented in the sample as a whole.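 Treatment: one concentration, 48 hours, 96-well format. Scoring: percent growth, with anything below 10 considered active.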 Values without a mark were called inactive. Calls of active or inactive are those of the source.
What follows are compounds tested on HL-60(TB) leukemia (assay: NCI-60 one-dose screen, 48 h (100 = growth as untreated, 0 = no growth, -100 = all killed)). Settings: 10 µM unless noted.
With `Cc1cc(=O)n2n1-c1ccc(Cl)cc1NC(=O)C2` the growth was 101%. `CCN(CC)CCCNCc1cc(-c2ccccc2)nc2ccccc12` was tested, and the growth was -19.3% (active). In the case of `O=[N+]([O-])c1ccc(/C=C/C=C/c2ccccc2)c(Cl)c1`, the growth is reported as 91.9%. For `COC(=O)c1cc(-c2ccc(S(C)(=O)=O)cc2)[nH]c1N/N=C/c1c(Cl)cccc1Cl`, the growth was -22.3% (active). `C/C=C(\C)C(=O)N[C@H]1CC[C@]2(C)C3CC[C@@]4(C)C(CC[C@@H]4C(C)N(C)C)C3CCC2[C@H]1OC(C)=O` (stereo partly drawn) gave a growth of 18.2%. In the case of `Cc1ccc(N)c(O)c1`, the growth is reported as 128%. For `COc1ccc(/C=C2\SC(=Nc3ccccc3)NC2=O)cc1`, the growth was -70.8% (active). For `CC(COC(=O)c1ccccc1)N1CC2CCC(C1)O2` (stereo not drawn), the growth was 101%. Compound `O=C1CC[C@@H](C(=O)N[C@H]2CSSC[C@@H](C(=O)N/C=C/c3ccc(O)cc3)NC(=O)[C@H](Cc3ccccc3)NC(=O)[C@@H]3CCCN3C(=O)[C@@H]3CCCN3C2=O)N1` has a growth of 74%. `Cc1cc(C)nc(NS(=O)(=O)c2ccc(Nc3ccc4c5c(n(CCCN(C)C)c(=O)c4c3)-c3ccccc3C5=O)cc2)n1` was tested, and the growth was 70.6%. `C[C@@H]1C(=O)[C@@H]2C[C@@H](O)[C@@H](O)C[C@]2(C)[C@H]2CC[C@@]3(C)C(=C12)CC[C@@H]3[C@@](C)(O)[C@H](O)CCC(C)(C)O` gave a growth of 85.7%. `O=C(N=Nc1c(O)[nH]c2ccccc12)Nc1ccc(Cl)cc1` gave a growth of 38.9%. Compound `N#C/C(=C\c1ccc(-c2ccc(Cl)cc2)o1)c1nc(-c2ccco2)cs1` has a growth of 92.3%.

Reference: PubChem BioAssay (NCI)
